In the supplement of paper PMC11732987, “Enantioselective OTUD7B fragment discovery through chemoproteomics screening and high-throughput optimisation” (Communications Chemistry, 2025):

Experiments:
Assay in all cases: log2 ratio of Biotin-Ahx-Ub-VS probe labelling (fragment/DMSO); higher = less target engagement (more negative = stronger competition), active = hit call of the paper (q ≤ 0.05, log2 ratio ≤ -1)
Settings in all cases: compound concentration: 200 uM; treatment time: 3 h
USP42 = molecular target: T1, USP42 (UniProt Q9H9J4)
T1 sequence (whole entry): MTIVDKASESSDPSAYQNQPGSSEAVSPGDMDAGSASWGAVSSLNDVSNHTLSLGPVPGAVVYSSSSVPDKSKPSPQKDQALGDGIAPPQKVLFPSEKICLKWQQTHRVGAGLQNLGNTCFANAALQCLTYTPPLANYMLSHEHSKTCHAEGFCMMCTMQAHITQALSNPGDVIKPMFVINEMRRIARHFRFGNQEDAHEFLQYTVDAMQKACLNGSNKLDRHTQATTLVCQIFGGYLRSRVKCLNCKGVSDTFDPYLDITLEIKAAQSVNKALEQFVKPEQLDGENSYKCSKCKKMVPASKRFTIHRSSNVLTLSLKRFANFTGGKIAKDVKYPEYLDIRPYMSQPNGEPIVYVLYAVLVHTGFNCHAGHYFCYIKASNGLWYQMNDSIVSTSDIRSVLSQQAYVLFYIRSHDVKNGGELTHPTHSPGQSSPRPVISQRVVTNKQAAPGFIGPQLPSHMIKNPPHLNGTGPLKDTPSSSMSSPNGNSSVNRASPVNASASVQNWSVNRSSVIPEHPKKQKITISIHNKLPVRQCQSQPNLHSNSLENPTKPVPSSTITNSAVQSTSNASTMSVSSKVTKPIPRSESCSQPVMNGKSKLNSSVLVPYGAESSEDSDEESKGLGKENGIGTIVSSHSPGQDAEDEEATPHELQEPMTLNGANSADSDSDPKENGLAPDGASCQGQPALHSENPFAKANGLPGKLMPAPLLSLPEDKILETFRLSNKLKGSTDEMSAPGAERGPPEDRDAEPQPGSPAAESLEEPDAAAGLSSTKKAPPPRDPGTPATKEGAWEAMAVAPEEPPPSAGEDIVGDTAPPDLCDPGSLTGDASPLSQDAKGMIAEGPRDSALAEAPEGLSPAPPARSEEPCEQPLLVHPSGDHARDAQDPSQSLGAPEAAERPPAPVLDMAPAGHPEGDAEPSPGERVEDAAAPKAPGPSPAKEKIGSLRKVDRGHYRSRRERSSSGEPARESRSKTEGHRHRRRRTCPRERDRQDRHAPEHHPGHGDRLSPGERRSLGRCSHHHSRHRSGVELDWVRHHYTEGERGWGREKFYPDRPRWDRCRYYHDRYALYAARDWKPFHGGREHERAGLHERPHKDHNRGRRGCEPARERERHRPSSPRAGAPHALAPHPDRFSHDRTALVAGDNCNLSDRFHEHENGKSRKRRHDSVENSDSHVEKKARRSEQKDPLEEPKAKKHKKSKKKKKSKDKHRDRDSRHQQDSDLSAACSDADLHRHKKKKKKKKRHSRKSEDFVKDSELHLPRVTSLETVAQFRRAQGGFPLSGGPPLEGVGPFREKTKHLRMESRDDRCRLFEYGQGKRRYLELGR
How it was run: (§1)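 HEK293T lysate (495 µg per sample, in Tris/CHAPS/IGEPAL buffer with protease inhibitors) was exposed in triplicate for 3 h to fragment at 200 µM or to vehicle, then to Biotin-Ahx-Ub-VS at 0.5 µM final for 1 h. Labelled DUBs were enriched on NeutrAvidin, digested with LysC and trypsin, and analysed by diaPASEF LC-MS/MS. Spectronaut label-free quantities were normalised to the global median, and values are average log2 ratios of fragment over vehicle from an unpaired t-test. Only proteins with ≥2 unique peptides were used.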

USP46 = USP46 (UniProt P62068)
Chain of USP46 (P62068 whole entry): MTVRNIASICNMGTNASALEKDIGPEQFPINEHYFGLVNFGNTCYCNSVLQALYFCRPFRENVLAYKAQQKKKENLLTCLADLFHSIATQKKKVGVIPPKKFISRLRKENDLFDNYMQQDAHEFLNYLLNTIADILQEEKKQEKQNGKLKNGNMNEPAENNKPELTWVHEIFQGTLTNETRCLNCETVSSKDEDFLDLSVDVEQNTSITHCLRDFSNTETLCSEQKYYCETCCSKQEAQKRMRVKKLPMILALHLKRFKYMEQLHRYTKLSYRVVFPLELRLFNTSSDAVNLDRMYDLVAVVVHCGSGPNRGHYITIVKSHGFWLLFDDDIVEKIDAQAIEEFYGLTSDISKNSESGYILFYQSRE
How it was run: as §1

USP47 = molecular target: T2, USP47 (UniProt Q96K76)
T2 sequence (whole entry): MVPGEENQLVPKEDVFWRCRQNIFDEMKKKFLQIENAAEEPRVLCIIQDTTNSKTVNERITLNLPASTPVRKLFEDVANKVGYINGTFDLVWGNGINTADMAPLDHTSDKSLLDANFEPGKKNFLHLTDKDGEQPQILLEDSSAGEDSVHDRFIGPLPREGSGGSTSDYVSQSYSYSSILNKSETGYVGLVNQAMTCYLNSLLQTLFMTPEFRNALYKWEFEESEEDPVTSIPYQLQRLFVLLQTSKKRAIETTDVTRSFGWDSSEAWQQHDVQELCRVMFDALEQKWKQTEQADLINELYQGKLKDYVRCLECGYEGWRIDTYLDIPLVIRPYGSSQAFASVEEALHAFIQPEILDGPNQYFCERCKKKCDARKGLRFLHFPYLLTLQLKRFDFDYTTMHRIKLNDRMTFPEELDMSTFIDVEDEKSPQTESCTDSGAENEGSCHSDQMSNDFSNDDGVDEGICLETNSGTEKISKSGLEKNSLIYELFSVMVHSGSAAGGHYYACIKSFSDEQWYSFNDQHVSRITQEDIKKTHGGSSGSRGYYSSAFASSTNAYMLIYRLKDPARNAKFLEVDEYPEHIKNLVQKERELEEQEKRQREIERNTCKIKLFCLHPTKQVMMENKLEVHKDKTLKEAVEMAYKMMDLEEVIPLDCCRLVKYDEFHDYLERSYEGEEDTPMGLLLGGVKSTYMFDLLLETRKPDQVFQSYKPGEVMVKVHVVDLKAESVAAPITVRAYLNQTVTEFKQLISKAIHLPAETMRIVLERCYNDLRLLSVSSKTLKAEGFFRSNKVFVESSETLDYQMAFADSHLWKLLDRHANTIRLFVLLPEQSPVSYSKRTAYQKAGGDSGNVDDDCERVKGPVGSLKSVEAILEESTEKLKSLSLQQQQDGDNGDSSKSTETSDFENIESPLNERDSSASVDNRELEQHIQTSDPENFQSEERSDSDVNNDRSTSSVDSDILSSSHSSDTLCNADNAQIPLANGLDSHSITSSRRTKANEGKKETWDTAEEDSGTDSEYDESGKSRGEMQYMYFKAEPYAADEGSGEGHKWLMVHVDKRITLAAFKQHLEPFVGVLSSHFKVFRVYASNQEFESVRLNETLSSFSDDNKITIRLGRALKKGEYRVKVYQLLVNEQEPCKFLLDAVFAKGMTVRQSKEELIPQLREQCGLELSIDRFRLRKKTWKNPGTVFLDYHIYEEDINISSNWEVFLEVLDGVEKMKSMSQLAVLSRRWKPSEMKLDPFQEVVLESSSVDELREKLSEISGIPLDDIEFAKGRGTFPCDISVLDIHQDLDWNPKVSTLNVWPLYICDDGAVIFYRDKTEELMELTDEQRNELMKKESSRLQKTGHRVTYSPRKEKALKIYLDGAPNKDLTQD
How it was run: as §1

USP48 = molecular target: T3, USP48 (UniProt Q86UV5)
T3 sequence (whole entry): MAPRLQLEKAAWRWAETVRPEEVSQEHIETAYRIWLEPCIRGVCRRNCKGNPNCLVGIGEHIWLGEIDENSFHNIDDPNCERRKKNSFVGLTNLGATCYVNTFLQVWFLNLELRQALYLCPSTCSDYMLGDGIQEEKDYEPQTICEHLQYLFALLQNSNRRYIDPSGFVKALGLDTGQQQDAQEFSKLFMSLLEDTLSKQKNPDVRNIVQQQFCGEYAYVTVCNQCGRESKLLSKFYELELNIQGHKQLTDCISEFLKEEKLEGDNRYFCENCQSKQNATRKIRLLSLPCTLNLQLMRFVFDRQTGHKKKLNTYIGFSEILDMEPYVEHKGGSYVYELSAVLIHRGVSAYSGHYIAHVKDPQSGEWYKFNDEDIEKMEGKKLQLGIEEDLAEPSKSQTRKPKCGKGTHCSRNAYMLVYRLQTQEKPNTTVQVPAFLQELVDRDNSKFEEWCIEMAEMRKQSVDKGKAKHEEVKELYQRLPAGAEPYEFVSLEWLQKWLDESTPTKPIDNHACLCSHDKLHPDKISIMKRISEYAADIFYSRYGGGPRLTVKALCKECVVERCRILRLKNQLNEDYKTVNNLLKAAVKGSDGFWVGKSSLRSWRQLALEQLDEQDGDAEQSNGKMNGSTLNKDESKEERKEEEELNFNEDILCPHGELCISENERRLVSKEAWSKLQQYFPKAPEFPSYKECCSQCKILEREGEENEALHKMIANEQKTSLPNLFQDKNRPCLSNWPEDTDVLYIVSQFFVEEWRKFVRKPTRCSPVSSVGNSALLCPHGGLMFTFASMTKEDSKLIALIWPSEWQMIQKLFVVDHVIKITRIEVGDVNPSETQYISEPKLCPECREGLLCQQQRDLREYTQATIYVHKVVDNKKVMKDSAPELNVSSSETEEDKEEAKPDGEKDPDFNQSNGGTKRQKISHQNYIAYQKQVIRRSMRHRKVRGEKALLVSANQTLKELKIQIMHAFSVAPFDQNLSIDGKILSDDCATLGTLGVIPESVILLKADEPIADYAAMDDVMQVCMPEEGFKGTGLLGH
How it was run: as §1

USP5 = molecular target: T4, USP5 (UniProt P45974)
T4 sequence (whole entry): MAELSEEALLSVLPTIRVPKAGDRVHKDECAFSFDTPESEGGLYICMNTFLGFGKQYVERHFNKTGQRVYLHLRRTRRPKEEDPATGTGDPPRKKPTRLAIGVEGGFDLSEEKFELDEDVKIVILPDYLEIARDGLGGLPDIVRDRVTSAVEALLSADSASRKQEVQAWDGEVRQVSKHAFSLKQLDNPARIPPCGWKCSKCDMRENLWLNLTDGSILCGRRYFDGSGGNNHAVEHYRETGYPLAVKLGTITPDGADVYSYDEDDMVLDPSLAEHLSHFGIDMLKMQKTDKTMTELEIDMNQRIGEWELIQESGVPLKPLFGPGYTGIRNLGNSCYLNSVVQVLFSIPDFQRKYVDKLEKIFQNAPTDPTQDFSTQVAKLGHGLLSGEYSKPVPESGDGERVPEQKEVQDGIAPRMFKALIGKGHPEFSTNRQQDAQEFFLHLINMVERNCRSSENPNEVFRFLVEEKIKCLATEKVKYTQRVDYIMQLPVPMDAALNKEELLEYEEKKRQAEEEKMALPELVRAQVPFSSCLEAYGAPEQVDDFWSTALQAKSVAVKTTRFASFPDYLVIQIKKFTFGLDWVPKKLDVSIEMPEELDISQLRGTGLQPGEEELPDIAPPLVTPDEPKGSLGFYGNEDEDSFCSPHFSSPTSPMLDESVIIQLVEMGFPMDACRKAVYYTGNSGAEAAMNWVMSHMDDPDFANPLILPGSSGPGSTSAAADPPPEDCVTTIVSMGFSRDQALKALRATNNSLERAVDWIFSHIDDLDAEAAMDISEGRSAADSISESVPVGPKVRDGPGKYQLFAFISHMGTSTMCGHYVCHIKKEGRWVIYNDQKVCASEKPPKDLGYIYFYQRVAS
How it was run: as §1

USP54 = USP54 (UniProt Q70EL1)
Chain of USP54 (Q70EL1 whole entry): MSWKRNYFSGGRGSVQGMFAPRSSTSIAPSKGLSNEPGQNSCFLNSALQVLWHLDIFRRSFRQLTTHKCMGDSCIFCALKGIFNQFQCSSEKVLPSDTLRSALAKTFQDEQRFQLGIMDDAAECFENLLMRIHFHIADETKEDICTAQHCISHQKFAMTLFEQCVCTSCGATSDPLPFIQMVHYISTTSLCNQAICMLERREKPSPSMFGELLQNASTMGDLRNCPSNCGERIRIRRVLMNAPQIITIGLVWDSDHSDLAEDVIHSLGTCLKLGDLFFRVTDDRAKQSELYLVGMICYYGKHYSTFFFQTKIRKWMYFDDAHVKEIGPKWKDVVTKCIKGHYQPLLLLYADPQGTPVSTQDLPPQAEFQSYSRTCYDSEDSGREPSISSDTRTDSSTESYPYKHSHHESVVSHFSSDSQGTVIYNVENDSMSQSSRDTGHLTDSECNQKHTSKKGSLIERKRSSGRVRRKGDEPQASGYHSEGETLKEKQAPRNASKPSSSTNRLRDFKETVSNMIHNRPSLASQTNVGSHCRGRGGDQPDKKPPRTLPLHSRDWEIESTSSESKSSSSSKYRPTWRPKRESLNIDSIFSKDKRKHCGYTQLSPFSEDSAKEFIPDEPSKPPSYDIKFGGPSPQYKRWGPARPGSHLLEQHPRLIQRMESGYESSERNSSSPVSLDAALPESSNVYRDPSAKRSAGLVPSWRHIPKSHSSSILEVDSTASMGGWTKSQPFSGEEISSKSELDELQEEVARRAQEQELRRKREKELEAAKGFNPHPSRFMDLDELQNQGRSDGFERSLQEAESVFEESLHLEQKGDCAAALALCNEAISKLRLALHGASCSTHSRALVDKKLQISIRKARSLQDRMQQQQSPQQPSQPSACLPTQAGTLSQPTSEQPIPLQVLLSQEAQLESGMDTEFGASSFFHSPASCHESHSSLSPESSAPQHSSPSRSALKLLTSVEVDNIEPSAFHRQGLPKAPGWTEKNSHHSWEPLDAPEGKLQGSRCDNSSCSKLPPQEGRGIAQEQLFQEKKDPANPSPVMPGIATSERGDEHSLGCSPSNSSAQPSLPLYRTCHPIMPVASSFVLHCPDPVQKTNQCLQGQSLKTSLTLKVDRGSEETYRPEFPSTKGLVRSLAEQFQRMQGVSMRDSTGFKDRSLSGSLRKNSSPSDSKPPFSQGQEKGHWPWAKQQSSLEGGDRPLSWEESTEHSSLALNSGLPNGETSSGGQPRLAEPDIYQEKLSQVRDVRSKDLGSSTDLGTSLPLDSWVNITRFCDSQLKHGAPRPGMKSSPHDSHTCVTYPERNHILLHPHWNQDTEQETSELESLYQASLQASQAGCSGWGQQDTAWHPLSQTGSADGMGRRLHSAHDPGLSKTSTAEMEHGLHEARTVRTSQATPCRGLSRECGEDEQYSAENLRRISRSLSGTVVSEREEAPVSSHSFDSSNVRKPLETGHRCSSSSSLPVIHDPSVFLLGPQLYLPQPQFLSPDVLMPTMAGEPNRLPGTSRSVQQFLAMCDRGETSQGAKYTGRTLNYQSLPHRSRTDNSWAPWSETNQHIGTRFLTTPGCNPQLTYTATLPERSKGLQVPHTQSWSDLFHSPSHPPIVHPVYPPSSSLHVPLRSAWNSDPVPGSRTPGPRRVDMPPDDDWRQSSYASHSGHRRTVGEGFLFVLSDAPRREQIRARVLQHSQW
How it was run: as §1

USP7 = USP7 (UniProt Q93009)
Chain of USP7 (Q93009 whole entry, looked up): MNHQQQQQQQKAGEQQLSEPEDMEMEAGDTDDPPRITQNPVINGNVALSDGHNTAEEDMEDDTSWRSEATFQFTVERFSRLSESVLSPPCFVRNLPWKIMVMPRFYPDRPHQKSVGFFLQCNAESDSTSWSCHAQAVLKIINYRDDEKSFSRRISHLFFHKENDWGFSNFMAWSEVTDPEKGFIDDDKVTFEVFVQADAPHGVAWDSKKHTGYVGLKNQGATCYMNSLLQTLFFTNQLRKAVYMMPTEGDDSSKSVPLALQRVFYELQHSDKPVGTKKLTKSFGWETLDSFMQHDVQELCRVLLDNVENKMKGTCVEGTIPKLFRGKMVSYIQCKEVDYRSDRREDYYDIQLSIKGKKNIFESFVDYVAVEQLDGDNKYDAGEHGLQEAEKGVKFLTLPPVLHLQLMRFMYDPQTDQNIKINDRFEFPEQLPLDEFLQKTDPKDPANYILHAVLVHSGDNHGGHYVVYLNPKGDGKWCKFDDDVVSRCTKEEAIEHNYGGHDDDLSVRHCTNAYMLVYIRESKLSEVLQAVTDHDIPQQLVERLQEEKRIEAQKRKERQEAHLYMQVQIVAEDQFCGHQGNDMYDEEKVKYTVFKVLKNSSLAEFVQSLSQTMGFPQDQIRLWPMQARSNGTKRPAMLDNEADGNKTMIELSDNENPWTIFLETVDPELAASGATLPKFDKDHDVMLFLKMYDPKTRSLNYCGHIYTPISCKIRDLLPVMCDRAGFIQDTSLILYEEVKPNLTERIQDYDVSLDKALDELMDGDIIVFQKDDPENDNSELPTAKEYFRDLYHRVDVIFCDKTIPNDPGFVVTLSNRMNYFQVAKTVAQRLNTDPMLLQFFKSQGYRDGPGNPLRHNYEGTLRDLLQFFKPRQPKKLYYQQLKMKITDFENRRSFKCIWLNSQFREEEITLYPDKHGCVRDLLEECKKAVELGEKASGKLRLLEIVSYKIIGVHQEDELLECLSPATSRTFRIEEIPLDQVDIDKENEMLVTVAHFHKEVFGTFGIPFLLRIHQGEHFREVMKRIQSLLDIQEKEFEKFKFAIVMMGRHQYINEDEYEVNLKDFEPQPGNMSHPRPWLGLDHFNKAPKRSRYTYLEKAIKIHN
How it was run: as §1

USP8 = molecular target: T5, USP8 (UniProt P40818)
T5 sequence (whole entry): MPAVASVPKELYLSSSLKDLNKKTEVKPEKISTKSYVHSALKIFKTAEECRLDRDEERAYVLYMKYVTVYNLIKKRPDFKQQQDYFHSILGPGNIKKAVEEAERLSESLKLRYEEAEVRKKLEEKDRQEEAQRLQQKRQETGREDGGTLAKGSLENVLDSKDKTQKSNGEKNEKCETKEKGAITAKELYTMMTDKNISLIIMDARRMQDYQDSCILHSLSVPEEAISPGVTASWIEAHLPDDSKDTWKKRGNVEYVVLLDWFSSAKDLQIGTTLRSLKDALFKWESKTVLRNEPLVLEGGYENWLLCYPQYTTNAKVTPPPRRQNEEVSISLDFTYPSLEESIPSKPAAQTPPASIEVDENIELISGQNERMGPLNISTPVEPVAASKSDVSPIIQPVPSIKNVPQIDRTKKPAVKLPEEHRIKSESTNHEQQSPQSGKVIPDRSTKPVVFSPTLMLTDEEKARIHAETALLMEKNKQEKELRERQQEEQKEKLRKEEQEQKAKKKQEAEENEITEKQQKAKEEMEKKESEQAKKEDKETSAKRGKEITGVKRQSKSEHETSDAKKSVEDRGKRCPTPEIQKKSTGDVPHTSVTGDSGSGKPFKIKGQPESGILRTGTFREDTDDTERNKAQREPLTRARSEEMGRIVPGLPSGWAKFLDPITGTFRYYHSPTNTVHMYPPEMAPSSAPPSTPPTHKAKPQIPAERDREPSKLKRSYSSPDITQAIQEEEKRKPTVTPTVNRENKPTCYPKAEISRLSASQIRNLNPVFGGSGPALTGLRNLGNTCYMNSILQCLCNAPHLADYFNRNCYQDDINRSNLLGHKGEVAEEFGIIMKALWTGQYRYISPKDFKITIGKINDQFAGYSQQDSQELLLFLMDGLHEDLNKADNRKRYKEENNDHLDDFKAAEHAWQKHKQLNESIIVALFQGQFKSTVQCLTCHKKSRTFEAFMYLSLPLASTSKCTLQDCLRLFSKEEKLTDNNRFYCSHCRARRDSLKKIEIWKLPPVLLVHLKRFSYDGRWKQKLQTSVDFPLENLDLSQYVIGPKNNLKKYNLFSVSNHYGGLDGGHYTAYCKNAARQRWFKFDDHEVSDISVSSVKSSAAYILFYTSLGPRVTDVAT
How it was run: as §1

Measured: log2 ratio of Biotin-Ahx-Ub-VS probe labelling

O=C(CCl)N1CCC(C(=O)N2CCCC2)CC1
inactive: USP42 -0.161 | USP46 0.0393 | USP47 -0.0567 | USP48 0.126 | USP5 -0.266 | USP54 -0.159 | USP7 -0.543 | USP8 -0.0342
